Compounds without any hit were thinned out: in the full panel of roughly 79,000, 15% have a hit. A number with no mark means an inactive call. Calls of active or inactive are those of the source. Rule as the data show it: active = growth inhibition above about 70%; inactive = the rest.

Among the data in PubChem BioAssay (NCI) are growth inhibition values, retold here.

Assay [1] is described as follows: NCI Yeast Anticancer Drug Screen. Data for the rad50 strain (AID 155).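 Also: 0% = growth of vehicle-only cultures of the same strain.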 Particulars: S. cerevisiae rad50 strain growth inhibition, stronger effect = higher value. In short, it runs like this:
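Yeast carrying a defined DNA repair defect were exposed to test compounds, and growth was compared with vehicle-treated controls to give percent inhibition.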

Assay [2] can be described thus: NCI Yeast Anticancer Drug Screen. Data for the mec2-1 strain (AID 157). The settings on record: S. cerevisiae mec2-1 strain, stronger effect = higher value. The method, boiled down:
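Each compound was tested on mec2-1 yeast, a strain altered in DNA damage repair or cell cycle control. Growth inhibition is reported relative to vehicle.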

A short description of assay [3]: NCI Yeast Anticancer Drug Screen. Data for the sgs1 mgt1 strain (AID 161).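 Also: 0% = growth of cultures given vehicle only.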 Particulars: S. cerevisiae sgs1 mgt1 strain, stronger effect = higher value. The method, boiled down:
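Inhibition of yeast growth, normalised to vehicle-treated controls, is reported for a strain bearing genetic alterations in DNA damage repair.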

Assay [4] in a line: NCI Yeast Anticancer Drug Screen. Data for the cln2 rad14 strain (AID 165).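 Also: 0% = growth equal to vehicle treated cultures.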 Particulars: S. cerevisiae cln2 rad14 strain, stronger effect = higher value. The method, boiled down:
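Test compounds were added to cln2 rad14 yeast cultures; inhibition of growth was then determined by comparison with vehicle treatment.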

Assay [5] in a line: NCI Yeast Anticancer Drug Screen. Data for the bub3 strain (AID 167). Particulars: S. cerevisiae bub3 mutant strain, stronger effect = higher value. The method, boiled down:
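Compounds were applied to a genetically altered yeast strain carrying a cell-cycle control defect. Growth inhibition was scored against vehicle-treated controls.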

A short description of assay [6]: NCI Yeast Anticancer Drug Screen. Data for the mlh1 rad18 strain (AID 175). Particulars: S. cerevisiae mlh1 rad18 strain growth inhibition, stronger effect = higher value. The method, boiled down:
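Inhibition values reflect reduced growth of mutant yeast versus vehicle-treated controls following compound exposure; the mutations affect DNA damage repair.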

The mark [7] stands for this setting: at 5.0 µM (retest, dose inferred, filed as 0.5).
Setting [8] is: at 50.0 µM (retest, dose inferred, filed as 5.0).

As for `COC(=O)c1ccc(SCCC(=O)CCl)cc1`, the growth inhibition was 23% in assay [1] (setting [7]); 99% (active) in assay [1] (setting [8]); 99.3% (active) in assay [1] (at 50.0 µM); 25% in assay [2] (setting [7]); 99% (active) in assay [2] (setting [8]); 99.2% (active) in assay [2] (at 50.0 µM). Besides, the growth inhibition in assay [3] (setting [7]) was 24%; in assay [3] (setting [8]), 99% (active); in assay [3] (at 50.0 µM), 99% (active); in assay [4] (setting [7]), 14%; in assay [4] (setting [8]) it was 99% (active); in assay [4] (at 50.0 µM), 98.7% (active). Also, the growth inhibition was 38% in assay [5] (setting [7]); 99% (active) in assay [5] (setting [8]); 99.4% (active) in assay [5] (at 50.0 µM); 27% in assay [6] (setting [7]); 99% (active) in assay [6] (setting [8]); 99% (active) in assay [6] (at 50.0 µM).

Consider `CCCCCCN(CCCCCC)CCCC(O)c1cccc2ccccc12` (stereo not drawn), for which the growth inhibition is -2% in assay [1] (setting [7]); -5% in assay [1] (setting [8]); 99.2% (active) in assay [1] (at 50.0 µM); 2% in assay [2] (setting [7]); 2% in assay [2] (setting [8]); 99.3% (active) in assay [2] (at 50.0 µM). The growth inhibition in assay [3] (setting [7]) was 0%; in assay [3] (setting [8]) it was 1%; in assay [3] (at 50.0 µM), 99.2% (active); in assay [4] (setting [7]) it was 0%; in assay [4] (setting [8]), -3%; in assay [4] (at 50.0 µM) it was 99.2% (active). The growth inhibition was -2% in assay [5] (setting [7]); 2% in assay [5] (setting [8]); 97% (active) in assay [5] (at 50.0 µM); 1% in assay [6] (setting [7]); -3% in assay [6] (setting [8]); 99.2% (active) in assay [6] (at 50.0 µM).

In the case of `C#CCNC1=CC(=O)CCC1`, the growth inhibition in assay [1] (setting [7]) is -14%; in assay [1] (setting [8]) it was 16%; in assay [1] (at 50.0 µM), -12.1%; in assay [2] (setting [7]), 0%; in assay [2] (setting [8]), -1%; in assay [2] (at 50.0 µM), 9.55%. In addition, the growth inhibition in assay [3] (setting [7]) was -3%; in assay [3] (setting [8]), -10%; in assay [3] (at 50.0 µM), -4.55%; in assay [4] (setting [7]), 17%; in assay [4] (setting [8]), 6%; in assay [4] (at 50.0 µM), 58.5%. The growth inhibition in assay [5] (setting [7]) is 14%; in assay [5] (setting [8]), -13%; in assay [5] (at 50.0 µM), 35.5%; in assay [6] (setting [7]), -4%; in assay [6] (setting [8]), 1%; in assay [6] (at 50.0 µM), 17.6%.

As to `O=S1(=O)CC2C1C1(Cl)OC2(Cl)c2ccccc21` (stereo not drawn), the growth inhibition in assay [1] (setting [7]) was 2%; in assay [1] (setting [8]), 13%; in assay [1] (at 50.0 µM), 75.2% (active); in assay [2] (setting [7]), 16%; in assay [2] (setting [8]), 9%; in assay [2] (at 50.0 µM) it was -9.25%. The growth inhibition was 2% in assay [3] (setting [7]); 6% in assay [3] (setting [8]); 31.1% in assay [3] (at 50.0 µM); -45% in assay [4] (setting [7]); 17% in assay [4] (setting [8]); -1.65% in assay [4] (at 50.0 µM). Moreover, the growth inhibition in assay [5] (setting [7]) is -3%; in assay [5] (setting [8]), -9%; in assay [5] (at 50.0 µM) it was 21.4%; in assay [6] (setting [7]), 1%; in assay [6] (setting [8]), 1%; in assay [6] (at 50.0 µM), 27.6%.

As to `Cc1cc(C)nc(CCSS(=O)(=O)O)c1`, the growth inhibition in assay [1] (setting [7]) is -4%; in assay [1] (setting [8]) it was 5%; in assay [1] (at 50.0 µM), 12.7%; in assay [2] (setting [7]) it was -17%; in assay [2] (setting [8]), 2%; in assay [2] (at 50.0 µM), -0.95%. Moreover, the growth inhibition was 2% in assay [3] (setting [7]); 6% in assay [3] (setting [8]); 3.35% in assay [3] (at 50.0 µM); -1% in assay [4] (setting [7]); -8% in assay [4] (setting [8]); 0.65% in assay [4] (at 50.0 µM). The growth inhibition is -1% in assay [5] (setting [7]); -6% in assay [5] (setting [8]); 40.9% in assay [5] (at 50.0 µM); 12% in assay [6] (setting [7]); 6% in assay [6] (setting [8]); 5.85% in assay [6] (at 50.0 µM).

Consider `O=C1c2cc(F)ccc2-c2c(F)cc(F)c(F)c21`, for which the growth inhibition is 8% in assay [1] (setting [7]); 7% in assay [1] (setting [8]); 82.3% (active) in assay [1] (at 50.0 µM); 6% in assay [2] (setting [7]); 5% in assay [2] (setting [8]); 55.9% in assay [2] (at 50.0 µM). Further, the growth inhibition in assay [3] (setting [7]) was 2%; in assay [3] (setting [8]), 4%; in assay [3] (at 50.0 µM) it was 41%; in assay [4] (setting [7]), 3%; in assay [4] (setting [8]), -6%; in assay [4] (at 50.0 µM), 34.9%. Besides, the growth inhibition was -7% in assay [5] (setting [7]); -14% in assay [5] (setting [8]); 5.95% in assay [5] (at 50.0 µM); 4% in assay [6] (setting [7]); 7% in assay [6] (setting [8]); 46.8% in assay [6] (at 50.0 µM).
